In PubChem BioAssay (EPA / NIEHS):
Results filed as inconclusive are left out. Activity calls are given as the source filed them. Rule for the calls, unless noted: active = hit-call score of the fitted dose curve at least 0.9, where 1 is the maximum; inconclusive = response in the unintended direction; inactive = score below 0.9.

Tests used:
[1] = Tanguay_ZF_120hpf_EYE_legacy: (Legacy) Oregon State University Tanguay Lab 120 Hour Post-fertilization zebrafish Assay for Eye Malformation (AID 2283636);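 note: binary presence or absence of eye malformation scored by brightfield in 120 hpf larvae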
Summary of the method: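 Dechorionated Tropical 5D zebrafish embryos, one per well from 6 hpf, static exposure to 120 hpf at 28C, 0.64% DMSO. Eye malformation scored present/absent by brightfield; dead embryos not scored.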

[2] = Tanguay_ZF_120hpf_SNOU_legacy: (Legacy) Oregon State University Tanguay Lab 120 Hour Post-fertilization zebrafish Assay for Snout Malformation (AID 2283637)
Summary of the method: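 Dechorionated tropical 5D wild-type zebrafish embryos exposed statically from 6 to 120 hpf at 28C, one per well, in 0.64% DMSO. Snout malformation scored as present/absent by brightfield at 120 hpf; dead embryos not scored.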

[3] = Tanguay_ZF_120hpf_JAW_legacy: (Legacy) Oregon State University Tanguay Lab 120 Hour Post-fertilization zebrafish Assay for Jaw Malformation (AID 2283638);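 for AC50: active means more embryos with jaw malformation than DMSO controls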
Summary of the method: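 Static waterborne exposure of dechorionated wild-type (Tropical 5D) zebrafish from 6 to 120 hpf at 28C, 0.64% DMSO vehicle; 5uM trimethyltin chloride served as positive control. Jaw morphology recorded as binary at 120 hpf.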

[4] = Tanguay_ZF_120hpf_OTIC_legacy: (Legacy) Oregon State University Tanguay Lab 120 Hour Post-fertilization zebrafish Assay for Otic Vesicle Malformation (AID 2283639)
Summary of the method: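 Tropical 5D wild-type zebrafish embryos statically exposed in 0.64% DMSO at 28C until 120 hpf; 5uM trimethyltin chloride as positive control. Otic vesicle malformation scored present/absent by brightfield; dead embryos not scored; gain fitted versus DMSO.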

[5] = Tanguay_ZF_120hpf_PE_legacy: (Legacy) Oregon State University Tanguay Lab 120 Hour Post-fertilization zebrafish Assay for Pericardial Edema (AID 2283640);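 for AC50: potency for increased incidence of pericardial edema versus DMSO baseline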
Summary of the method: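 Read-out is the presence or absence of pericardial edema at 120 hpf under brightfield, with gain of signal fitted against DMSO controls. Larvae (5D wild-type) were statically exposed at 28C with 0.64% final DMSO.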

[6] = Tanguay_ZF_120hpf_BRAI_legacy: (Legacy) Oregon State University Tanguay Lab 120 Hour Post-fertilization zebrafish Assay for Brain Malformation (AID 2283641)
Summary of the method: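 Brain malformation in Tropical 5D zebrafish was recorded as a binary endpoint after static compound exposure from early development to 120 hpf at 28C. Activity was analysed against DMSO as negative control.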

[7] = Tanguay_ZF_120hpf_SOMI_legacy: (Legacy) Oregon State University Tanguay Lab 120 Hour Post-fertilization zebrafish Assay for Somite Malformation (AID 2283647)
Summary of the method: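 5D WT zebrafish; chorion removed 4 hpf; 1 embryo/well from 6 hpf; static exposure to 120 hpf, 28C, 0.64% DMSO final. Endpoint: somite malformation, binary, brightfield. Mortality excluded.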

[8] = Tanguay_ZF_120hpf_PFIN_legacy: (Legacy) Oregon State University Tanguay Lab 120 Hour Post-fertilization zebrafish Assay for Pectoral Fin Malformation (AID 2283648);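 note: each larva judged yes or no for fin defect by brightfield with dead larvae skipped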
Summary of the method: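 Dechorionated Tropical 5D wild-type zebrafish embryos, one per well, statically exposed from 6 to 120 hpf at 28C with 0.64% DMSO final. Pectoral fin malformation scored present/absent by brightfield at 120 hpf; not scored in dead embryos.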

[9] = Tanguay_ZF_120hpf_PIG_legacy: (Legacy) Oregon State University Tanguay Lab 120 Hour Post-fertilization zebrafish Assay for Pigmentation Malformation (AID 2283650)
Summary of the method: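 Dechorionated Tropical 5D wild-type embryos, one per well from 6 hpf, statically exposed at 28C in the dark until 120 hpf, 0.64% DMSO final. Pigmentation scored present/absent by brightfield microscopy; dead embryos not scored; fitted versus DMSO.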

[10] = Tanguay_ZF_120hpf_CIRC_legacy: (Legacy) Oregon State University Tanguay Lab 120 Hour Post-fertilization zebrafish Assay for Circulatory Malformation (AID 2283651)
Summary of the method: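 Dechorionated wild-type 5D zebrafish embryos, one per well, statically exposed from 6 to 120 hpf at 28C with 0.64% DMSO; circulatory malformation scored present/absent by brightfield microscopy at 120 hpf, dead embryos excluded.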

[11] = Tanguay_ZF_120hpf_SWIM_legacy: (Legacy) Oregon State University Tanguay Lab 120 Hour Post-fertilization zebrafish Assay for Swim Bladder Malformation (AID 2283654);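 note: swim bladder malformation in each larva scored yes or no under brightfield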
Summary of the method: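 Dechorionated wild-type Tropical 5D zebrafish embryos, one per well from 6 hpf, were statically exposed at 28C until 120 hpf in 0.64% DMSO. Swim bladder malformation scored as present/absent by brightfield microscopy; not scored in dead larvae.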

[12] = Tanguay_ZF_120hpf_TRUN_legacy: (Legacy) Oregon State University Tanguay Lab 120 Hour Post-fertilization zebrafish Assay for Truncated Body (AID 2283655)
Summary of the method: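 5D wild-type larvae; pronase dechorionation; static exposure 6→120 hpf, 28C; DMSO 0.64% final; 5uM trimethyltin chloride positive control. Readout: presence/absence of truncated body, analyzed relative to DMSO.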

[13] = Tanguay_ZF_120hpf_NC_legacy: (Legacy) Oregon State University Tanguay Lab 120 Hour Post-fertilization zebrafish Assay for Notochord and Tail Malformation (AID 2283656)
Summary of the method: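 Dechorionated Tropical 5D wild-type zebrafish embryos, one per well from 6 hpf, statically exposed to 120 hpf at 28C in 0.64% DMSO final. Notochord distortion scored present/absent by brightfield; dead embryos excluded.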

[14] = read-out: solute carrier (SLC10A1), SLC10A1 (gene 6554); experiment: LTEA_HepaRG_SLC10A1: Life Technologies and Expression Analysis (LTEA) Assay for solute carrier (SLC10A1) using HepaRG (AID 2283657; active = hit-call score of the fitted dose curve at least 0.9, where 1 is the maximum; inactive = score below 0.9); settings: mRNA level, 48 h; actives raise or lower the signal
Summary of the method: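 HepaRG cells (single lot) exposed 48 h in serum-free induction medium, 8-point half-log series from 100 uM top in 0.5% DMSO, duplicate. SLC10A1 mRNA by qRT-PCR normalised to ACTB, GAPDH, POLR2A; bidirectional fit versus DMSO.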

[15] = read-out: matrix metalloproteinase-1 (MMP1), MMP1 (gene 4312); experiment: LTEA_HepaRG_MMP1: Life Technologies and Expression Analysis (LTEA) Assay for matrix metalloproteinase-1 (MMP1) using HepaRG (AID 2283658; active = hit-call score of the fitted dose curve at least 0.9, where 1 is the maximum; inactive = score below 0.9); settings: mRNA level, 48 h; actives raise or lower the signal
Summary of the method: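 Bidirectional concentration-response fitting relative to 0.5% DMSO gives the endpoint, derived from MMP1 mRNA levels (qRT-PCR) in human HepaRG cells treated 48 h with chemicals up to 100 uM.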

[16] = read-out: Broad substrate specificity ATP-binding cassette transporter ABCG2 (Homo sapiens) (UniProt Q9UNQ0); experiment: CLD_ABCG2_6hr: CellzDirect (CLD) Gene Expression Assay for ABC Transporter (ABCG2) at 6 hours (AID 2283660)
Summary of the method: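 Primary human hepatocytes dosed daily with chemicals at multiple concentrations (0.2% DMSO vehicle), harvested 6 h after dosing. ABCG2 mRNA induction read by quantitative nuclease protection assay (qNPA) chemiluminescence; gain of signal fitted against DMSO baseline.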

[17] = Tanguay_ZF_120hpf_CFIN_legacy: (Legacy) Oregon State University Tanguay Lab 120 Hour Post-fertilization zebrafish Assay for Caudal Fin Malformation (AID 2283649)
Summary of the method: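 Embryos were collected from Tropical 5D wild-type adults and dechorionated at 4 hpf. At 6 hpf each was exposed, one per well, at 0.64% DMSO and 28C. At 120 hpf fin morphology was scored; dead embryos were excluded.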

[18] = read-out: ABC Transporter (ABCB1), ABCB1 (gene 5243); experiment: CLD_ABCB1_6hr: CellzDirect (CLD) Gene Expression Assay for ABC Transporter (ABCB1) at 6 hours (AID 2283659);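 note: hits raise ABCB1 transcript above the DMSO vehicle baseline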
Summary of the method: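 Primary human hepatocytes (two donor preparations) dosed daily for two days with chemicals at multiple concentrations, 0.2% DMSO vehicle; harvested 6 h post-dose. ABCB1 mRNA induction quantified by qNPA chemiluminescence; gain-of-signal fitted versus DMSO.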

[19] = read-out: xenobiotic metabolism (CYP1A1), CYP1A1 (gene 1543); experiment: CLD_CYP1A1_6hr: CellzDirect (CLD) Gene Expression Assay for xenobiotic metabolism (CYP1A1) at 6 hours (AID 2283661);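 for AC50: potency for transcript induction above DMSO vehicle baseline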
Summary of the method: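 Primary human hepatocytes from two donors, compound versus 0.2% DMSO vehicle. CYP1A1 mRNA measured 6 h after dosing by quantitative nuclease protection assay with chemiluminescent read-out; induction fitted relative to DMSO, cytotoxicity flagged by microscopy.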

Measured: AC50

Sequence of Broad substrate specificity ATP-binding cassette transporter ABCG2 (Homo sapiens) (Q9UNQ0 whole entry, looked up): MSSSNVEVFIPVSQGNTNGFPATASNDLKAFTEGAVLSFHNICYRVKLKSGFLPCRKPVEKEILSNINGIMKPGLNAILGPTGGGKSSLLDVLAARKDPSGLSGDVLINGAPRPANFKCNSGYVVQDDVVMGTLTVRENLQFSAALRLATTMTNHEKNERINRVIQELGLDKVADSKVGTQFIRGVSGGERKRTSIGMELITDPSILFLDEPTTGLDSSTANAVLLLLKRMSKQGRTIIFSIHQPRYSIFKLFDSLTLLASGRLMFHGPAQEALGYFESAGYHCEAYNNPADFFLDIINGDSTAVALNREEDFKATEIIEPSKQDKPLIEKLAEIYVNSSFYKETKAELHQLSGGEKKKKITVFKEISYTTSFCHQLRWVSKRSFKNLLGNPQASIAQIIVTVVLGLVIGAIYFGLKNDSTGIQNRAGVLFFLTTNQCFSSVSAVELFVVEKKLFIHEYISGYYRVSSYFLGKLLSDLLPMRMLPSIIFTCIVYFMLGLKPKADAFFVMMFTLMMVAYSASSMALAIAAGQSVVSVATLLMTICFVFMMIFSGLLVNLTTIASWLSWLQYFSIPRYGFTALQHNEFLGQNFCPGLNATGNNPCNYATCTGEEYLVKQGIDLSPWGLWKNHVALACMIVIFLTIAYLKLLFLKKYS

CCc1cccc(CC)c1N(COC)C(=O)CCl
not listed: [17] | [18] | [19]
inactive: all other assays above

CSc1nc(NC(C)C)nc(NC(C)C)n1
active: [14] 61.6 µM | [19] 3.97 µM
not listed: [12]
inactive: all other assays above

CCC(=O)Nc1ccc(Cl)c(Cl)c1
active: [19] 20 µM
not listed: [10] | [14] | [15] | [16]
inactive: all other assays above

CSc1nnc(C(C)(C)C)c(=O)n1N
not listed: [9] | [14] | [15]
inactive: all other assays above

COP(=O)(OC)SCn1c(=O)oc2cc(Cl)cnc21
active: [1] 15.3 µM | [2] 47.5 µM | [3] 15.9 µM | [5] 11.2 µM
not listed: [14] | [15] | [18] | [19]
inactive: all other assays above

COP(=O)(NC(C)=O)SC (stereo not given)
not listed: [13] | [14] | [15]
inactive: all other assays above

CSC1=N[C@@](C)(c2ccccc2)C(=O)N1Nc1ccccc1
active: [5] 2.63 µM | [19] 0.00477 µM
not listed: [10] | [14] | [15] | [16]
inactive: all other assays above

CCOP(=S)(OCC)OC(Cl)C(Cl)(Cl)Cl (stereo not given)
not listed: [10] | [11] | [14] | [15] | [16]
inactive: all other assays above
